# Measured values taken from ChEMBL document CHEMBL3988442, “University of Dundee, Small-Polar-MMV Screening Library” (2021).
# Values joined by “and” are separate entries in the source; they are usually repeats but may differ in a detail not shown here. Equal values may be shown once. Hit rate of the full screen: of about 34,000 compounds, about 290 (0.85%) showed an effect of 50% or more. The sample holds strong results, similar compounds and a random draw of the others, so the mix is not that of the screen.
# Test system: Plasmodium falciparum
# Experiment: Plasmodium falciparum sporozoite viability assay
# Format: functional, organism-based
# Design: scale not given: in the data most compounds retested in dose-response had high values
Structure (SMILES),Percent Effect [%],Percent Effect (10 mM as filed; unlikely as a test dose)
CCc1nccn1C1CCCN(C(=O)CCOCC(F)(F)F)C1 (stereo not drawn),–,0.2657% and 18.61% and -4.801%
c1ccc(-c2nc(CN3CCOC(Cn4cccn4)C3)cs2)cc1 (stereo not drawn),–,-13.99% and -29.39%
c1ccc2oc(CN3CCCC3c3noc(C4CC4)n3)nc2c1 (stereo not drawn),8.668,–
COc1ccccc1CNC(=O)CNCCn1cc(C)cn1,7.81,–
COc1cccc(-n2cc(CN(C)C(=O)c3cnc(O)cn3)cn2)c1,–,70.55% and 77.42%
O=C(NCC1CC1)C1CN(C(=O)NC2CCCC2)Cc2cncn2C1 (stereo not drawn),10.46,–
CC(=O)N1CCCN(C(=O)NCc2ccc(-c3ccn[nH]3)cc2)CC1,9.841,–
CN1CCC(c2cccc(Cc3ccc(C(F)(F)F)cc3)n2)CC1,3.398,–
Cn1ncc2c1CCCC2NCc1cnc(-c2ccccc2)nc1 (stereo not drawn),18.56,–
FC(F)(F)Oc1ccc(-c2noc([C@@H]3Cc4nc[nH]c4CN3)n2)cc1,–,93.02% and 93.75%
O=C(O)c1cccc(S(=O)(=O)N2CCOc3ccccc32)c1,8.824,–
CC(=O)N1CCCC(C(=O)c2cnn(-c3ccc(F)cc3)c2N)C1 (stereo not drawn),–,27.98% and 70.48% and 45.02%
CN1CCN(C[C@@H]2OC[C@H]3CN(CCc4ccccc4)CC[C@H]32)CC1.O=C(O)C(F)(F)F.O=C(O)C(F)(F)F.O=C(O)C(F)(F)F,9.359,–
c1cncc(CN2CCCC3(COCCN(c4cncnc4)C3)C2)c1 (stereo not drawn),-1.976,–
O[C@H]1CN(Cc2c[nH]nc2-c2ccccc2)CC[C@@]12CCCO2,16.42,–
Cc1cn2c(n1)CCC(NC(=O)c1cc[nH]n1)C2 (stereo not drawn),2.695,–
O=C(c1cccnn1)N1C[C@@H]2CC[C@H](Oc3cccc(F)c3)[C@@H]2C1,-11.48,–
Cc1nc2cc(-c3nccn3C)nn2c(N2CCCC2)c1C,12.19,–
CCc1noc(CN(Cc2ccc3c(c2)OCO3)C2CCCC2)n1,–,55.13% and 62.45% and 59.26%
Cc1cc(-c2cnc(N3CCNC(=O)C3)nc2-c2sccc2C)on1,7.472,–

Structure (SMILES),Percent Effect [%],Percent Effect (10 mM as filed; unlikely as a test dose)
Cc1ccc(NC2CCN(C(=O)c3cnn(C(C)(C)C)c3)CC2)nn1,-0.1023,–
CC(C)(C(=O)N[C@@H]1CCC[C@@H](O)[C@@H]1O)c1cccc(F)c1,7.186,–
COCc1cncc2c1CCN(C(=O)c1ccc(C#N)cc1)C2.O=C(O)C(F)(F)F,7.706,–
Cn1cnc(S(=O)(=O)NCCCN2CCCCCC2=O)c1Cl,-2.417,–
CC(=O)N1CC[C@H]2OCC[C@@]2(C(=O)NCCc2ccccn2)C1.O=C(O)C(F)(F)F,-10.77,–
Cc1cc(C)n(CC2CCCCN2CC(=O)NC2CCOCC2)n1 (stereo not drawn),14.15,–
COc1ccc(CC(=O)N2CCCC(n3cccn3)C2)cc1F (stereo not drawn),5.192,–
COc1ccc(S(=O)(=O)N2C[C@@H]3CN(C)CCO[C@@H]3C2)cc1,1.798,–
CC(C)NC(=O)c1csc(NC2CC2)n1,-5.904,–
Cc1ccc(CN2Cc3nccn3CC(Cn3cccn3)C2)s1.O=C(O)C(F)(F)F (stereo not drawn),14.89,–
CCn1c(N)nc2cc(C(=O)NCCc3nnc(C)s3)cnc21,–,-8.165% and -11.66%
OCC1CCCN1c1cc(NCCc2ccccn2)ncn1 (stereo not drawn),–,91.05% and 79.59%
CN(C)CC(C)(O)CNC(=O)Nc1sc2ccccc2c1Cl (stereo not drawn),–,52.95% and 62.95% and 63.37%
Cc1ccc(-c2noc([C@@H]3Cc4nc[nH]c4CN3)n2)cc1,–,79.76% and 77.83%
Cc1cncc(NC(=O)c2ccc(CN3CCCC(C(N)=O)C3)cc2)c1 (stereo not drawn),–,-5.227% and 10.36%
CC(Cn1cccn1)NC(=O)NCCc1cccnc1 (stereo not drawn),12,–
CC(NC(=O)CCCc1nc(C(C)(C)C)no1)c1ccccn1 (stereo not drawn),4.866,–
OCC1CCCN1c1cc(NCc2ccccn2)ncn1 (stereo not drawn),–,-21.68% and -23.27%
Cn1nc(CNC(=O)c2ccc(OC(F)(F)F)cc2)c2c1CCOC2,-1.164,–
Cc1ccc(-c2ccc(C3CNCCO3)nc2)cc1.Cl (stereo not drawn),–,90.92% and 91.35% and 89.87%

Structure (SMILES),Percent Effect [%],Percent Effect (10 mM as filed; unlikely as a test dose)
COc1cccc(OCC2CCCN(C3CCN(C(C)=O)CC3)C2)c1 (stereo not drawn),–,-11.14% and -12.8% and -12.12%
CC(=O)NC1CCCN(C(=O)CNc2cc(Cl)cc(Cl)c2)C1 (stereo not drawn),-3.441,–
COc1ccc2cc(C3CN(C(=O)CCNC(C)=O)CCO3)ccc2c1 (stereo not drawn),–,97.44% and 100.2% and 98.47%
CNS(=O)(=O)Cc1cccc(CNC(=O)Nc2cn[nH]c2)c1,3.105,–
O=C(NCCc1ccccc1)N1CCCCC1C1OCCO1 (stereo not drawn),–,-48% and -64.36%
CCc1cnc(N2CCc3cc(C(=O)NC)c(N(C)C)nc3CC2)nc1.O=C(O)C(F)(F)F,0.8439,–
Cc1nn2c(N3CCC(O)CC3)cc(-c3ccccc3)nc2c1C,-9.448,–
CN1CCN(c2ccc(NS(=O)(=O)c3ccc(Br)s3)cc2C(=O)O)CC1,4.745,–
CCn1ccc(C(=O)N(C)Cc2cnn(-c3cccc(OC)c3)c2)n1,–,-38.3% and -41.56%
O=C1C(NCc2nnc3n2CCCC3)CCCN1c1ccccc1 (stereo not drawn),6.53,–
CC(C)C[C@H](N)COc1cccc(F)c1Oc1cccc(Cl)c1,0.9974,–
Cc1ccc(-c2cccc(CC3(C(=O)O)CCOCC3)c2)c(C)c1,-5.038,–
CN1CCn2nc(-c3nc4ccccc4n3C)cc2C1,–,21.76% and 43.98%
CS(=O)(=O)NCc1cc(-c2cc(F)cc(F)c2)nc(N2CCCC2)n1,13.63,–
CC(=O)NC1CCCN(C(=O)NCc2cccnc2N(C)C)C1 (stereo not drawn),-28.43,–
CCc1noc(CN(CC)Cc2cc3cc(C)ccc3[nH]c2=O)n1,-10,–
COCCNC(=O)Nc1cc2c(cc1SC)OCCO2,–,98.06% and 101.8% and 101.9%
COc1ccc2cc(C3CN(C(=O)COC(C)C)CCO3)ccc2c1 (stereo not drawn),–,38.96% and 58.61% and 49.31%
